Our source for the growth values is PubChem BioAssay (NCI).

Molecules are shown by their SMILES. Compounds without any hit were thinned out: in the full panel of roughly 83,000, 20% have a hit.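 Treatment: one concentration, 48 hours, 96-well format. Scoring: percent growth, with anything below 10 considered active.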 Unmarked numbers belong to inactive results. Active and inactive are the calls of the source.

Holding throughout (experiment): NCI-60 one-dose screen, 48 h (100 = growth as untreated, 0 = no growth, -100 = all killed)
Details in all cases: 10 µM unless noted

Assay [1] has as its system T-47D breast.
The test system of assay [2] is BT-549 breast.
For assay [3], the system named is MDA-MB-435 melanoma.
Assay [4] concerns SW-620 colon.
The subject of assay [5] is MCF7 breast.
In assay [6] the test system is HCT-116 colon.
Assay [7] relates to HCC-2998 colon.
Assay [8] deals with KM12 colon.

Consider `COc1ccc2c(c1)OC13Oc4cc(OC)ccc4C=C1CCCC3=C2`, for which the growth in assay [1] was 44.7%; in assay [2], 35%; in assay [3], -10.4% (active); in assay [4] it was 16.6%; in assay [5], 8.63% (active); in assay [6] it was 20%. In addition, the growth in assay [7] is 57.9%; in assay [8] it was -5.69% (active).

As to `CCOc1cc(CNc2ccc(N3CCOCC3)c(C(=O)O)c2)ccc1OC`, the growth in assay [1] is 103%; in assay [2], 108%; in assay [3], 104%; in assay [4] it was 98.5%; in assay [5], 82.2%; in assay [6], 119%. The values for the growth in assay [7] and in assay [8] were 99.9% and 100%, respectively.

For `Fc1ccc(C2CC(c3cccc(Nc4ccncc4)c3)=NN2c2ccccc2)cc1` (stereo not drawn), the growth was 71% in assay [1]; 87.7% in assay [2]; -54.8% (active) in assay [3]; -65.4% (active) in assay [4]; 8.89% (active) in assay [5]; 61.9% in assay [6]. The growth is 3.99% (active) in assay [7] and 8.85% (active) in assay [8].

For the compound `Cc1ccc(S(=O)(=O)Nc2ccc(Cl)cc2)cc1`, the growth in assay [1] was 106%; in assay [2], 106%; in assay [3], 101%; in assay [4] it was 105%; in assay [5] it was 93.7%; in assay [6], 97.4%. The growth in assay [7] is 104%; in assay [8] it was 105%.

In the case of `CN1CCN(Cc2ccc(NC(=O)c3cncc(C#Cc4cnccc4C(F)(F)F)c3)cc2C(F)(F)F)CC1`, the growth was 92.2% in assay [1]; 91.8% in assay [2]; 54.7% in assay [3]; 62.8% in assay [4]; 49% in assay [5]; 29.1% in assay [6]. Moreover, the growth in assay [7] was 65.7%; in assay [8], 20.8%.

Turning to `CCN(CC)CCCCCCNc1cc(OC)cc2cccnc12`, the growth in assay [1] was 92.5%; in assay [2] it was 83.9%; in assay [3], 17.8%; in assay [4] it was -64.5% (active); in assay [5] it was 20%; in assay [6], -54.4% (active). Moreover, the growth was 84.1% in assay [7] and 76% in assay [8].

`BrC(Br)(Br)c1cnc2ccccc2n1`: the growth in assay [1] is -49.3% (active); in assay [2] it was 74.4%; in assay [3] it was 36.5%; in assay [4], -65% (active); in assay [5] it was 25.8%; in assay [6], -40.3% (active). Further, the growth in assay [7] was 43.8%; in assay [8], 42.7%.

Regarding `COc1ccc(C(=O)c2cc(C)c(OC)c(C)c2)c(OC)c1O`, the growth in assay [1] is 40.2%; in assay [2] it was 8.49% (active); in assay [3], -40.3% (active); in assay [4], 22%; in assay [5], 16.1%; in assay [6], 1.83% (active). Also, the growth was 16.8% in assay [7] and 7.53% (active) in assay [8].

Turning to `Cc1cccc(Oc2ccc(Nc3ncnc4ccc(NC(=O)CN(C)C)cc34)cc2Cl)c1`, the growth in assay [1] was 39.4%; in assay [2] it was 72.9%; in assay [3], 34.5%; in assay [4], 12.6%; in assay [5], 22.7%; in assay [6] it was 21.4%. Also, the growth in assay [7] was 13.3%; in assay [8], 35.1%.

Take `COC(=O)N[C@H]1CCc2cc(OC)c(OC)c(OC)c2-c2ccc(SC)c(=O)cc21`: the growth in assay [1] was 50.2%; in assay [2], -4.09% (active); in assay [3] it was -29.5% (active); in assay [4], 16.9%; in assay [5], 14.7%; in assay [6], 5.32% (active). Further, the growth in assay [7] was 6.51% (active); in assay [8], 1.21% (active).

With `COc1ccc(C(O)c2cc3c(N)c(C(=O)Nc4ccc(Cl)cc4)sc3nc2C)cc1` (stereo not drawn), the growth in assay [1] is 37.4%; in assay [2], 66.4%; in assay [3], -52.5% (active); in assay [4], 27.1%; in assay [5], 16.6%; in assay [6] it was 21.7%. Moreover, the growth was 23% in assay [7] and 9.89% (active) in assay [8].

Turning to `Cc1cc2cc3cc(C)c(N)cc3[n+](C)c2cc1N`, the growth in assay [1] is 8.77% (active); in assay [2], 9.11% (active); in assay [3], 9.46% (active); in assay [4], 9.45% (active); in assay [5] it was 8.32% (active); in assay [6] it was 3.49% (active). Further, the growth in assay [7] was 9.7% (active); in assay [8] it was 5.06% (active).

For `C/C(=C(/c1ccccc1)c1ccc(OCC(O)CNCCN2CCOCC2)cc1)c1ccccc1` (stereo not drawn), the growth in assay [1] was 89.3%; in assay [2], 105%; in assay [3], -63.8% (active); in assay [4] it was 49%; in assay [5] it was 44.6%; in assay [6] it was 106%. Moreover, the growth in assay [7] was -59.6% (active); in assay [8] it was 54.3%.

Turning to `O=C(CN1CCOCC1)Nc1ccc2ncnc(Nc3ccc(Oc4cccc(C(F)(F)F)c4)c(Cl)c3)c2c1`, the growth in assay [1] was 19.5%; in assay [2], 70.1%; in assay [3], 65.5%; in assay [4] it was 82.2%; in assay [5] it was 34.2%; in assay [6] it was 45.1%. Moreover, the growth was 87.1% in assay [7] and 74.2% in assay [8].

As for `O=C1/C(=C/c2ccc(O)cc2)COc2ccc(-c3ccccc3)cc21`, the growth in assay [1] was 30.8%; in assay [2], 80.9%; in assay [3], 60.7%; in assay [4] it was 76.4%; in assay [5], 34.2%; in assay [6] it was 32.1%. For the same compound, the growth in assay [7] was 82%; in assay [8], 19.4%.

With `COc1ccc(/C=N/NC(=O)c2cccc3cc[nH]c23)cc1O`, the growth in assay [1] is 41.4%; in assay [2] it was 55.9%; in assay [3], -21.4% (active); in assay [4], 29.8%; in assay [5], 8.85% (active); in assay [6], 21.8%. The growth in assay [7] was 55.4%; in assay [8] it was 29.8%.
